Here are results for 42 sequences from PMC6602471.

Whole data set: some 1,300 sequences, median “log fluorescence intensity” near 8.9, cut for the highest 2% near 13. This excerpt belongs to a sample that is enriched for the highest values.

The target of this assay is T1, ELK1 (Homo sapiens, UniProt P19419 1-428).
T1 sequence: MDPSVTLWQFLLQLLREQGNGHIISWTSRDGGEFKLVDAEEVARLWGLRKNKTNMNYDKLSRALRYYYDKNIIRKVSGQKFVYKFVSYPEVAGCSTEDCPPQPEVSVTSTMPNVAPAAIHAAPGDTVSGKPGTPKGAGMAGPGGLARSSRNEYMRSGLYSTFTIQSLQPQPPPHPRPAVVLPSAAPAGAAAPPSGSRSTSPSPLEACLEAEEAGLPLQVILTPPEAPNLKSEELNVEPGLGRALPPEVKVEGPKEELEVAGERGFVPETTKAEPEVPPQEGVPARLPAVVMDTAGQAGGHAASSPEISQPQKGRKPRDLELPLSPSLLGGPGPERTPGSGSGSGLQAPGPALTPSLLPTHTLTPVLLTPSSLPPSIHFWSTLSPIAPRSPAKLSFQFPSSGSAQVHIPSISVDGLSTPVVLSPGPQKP
Briefly: custom PBM; custom protein-binding microarray; buffer, salt, pH and temperature not stated; high values mean tight binding. The conditions noted are these: dsDNA, one strand shown.
Turning to “CACAATTTTTACAGTAATGTAGCACGCGTAATTCCTGTCTTGATTCGCTTGACGCTGCTG”, the binding signal is 8.98 log fluorescence intensity. As for “TAAAGGGAAGACGGTTGTGGTAGTTCCGGGAATTAAGTCTTGATTCGCTTGACGCTGCTG”, the figure is 11.2 log fluorescence intensity; as for “CGGAAGTGTCGTAAAAGTCGGATATCCGGTTCTTCTGTCTTGATTCGCTTGACGCTGCTG”, 12.5 log fluorescence intensity; as for “CGGAAGTGTCGTAAACGTCAGATATCCGGTTCTTCTGTCTTGATTCGCTTGACGCTGCTG”, 11.2 log fluorescence intensity. As for “CGGAAGTGTCGTAAACGTCGGATATCCGCTTCTTCTGTCTTGATTCGCTTGACGCTGCTG”, the binding signal is 11.5 log fluorescence intensity. As for “CGGAAGTGTCGTAAACGACGGATATCCGGTTCTTCTGTCTTGATTCGCTTGACGCTGCTG”, the figure is 12.7 log fluorescence intensity; as for “CGGAAGTGTCGAAAACGTCGGATATCCGGTTCTTCTGTCTTGATTCGCTTGACGCTGCTG”, 12.4 log fluorescence intensity; as for “CGGATGTGTCGTAAACGTCGGATATCCGGTTCTTCTGTCTTGATTCGCTTGACGCTGCTG”, 12.2 log fluorescence intensity.

For “GGAAAAAGGCCCAGGGTAACACCGGAAGTGGCCTTAGTCTTGATTCGCTTGACGCTGCTG”, the binding signal was 10.9 log fluorescence intensity. For “CGGAAGTGTCGTAAACGTCGGATATCCGGTTCTGCTGTCTTGATTCGCTTGACGCTGCTG” the value was 12.5 log fluorescence intensity; for “CAGTATAGGACTTCTTCCCTGAAGCAATTGATAACCGTCTTGATTCGCTTGACGCTGCTG”, 8.93 log fluorescence intensity; for “CGGAAGTGTTGTAAACGTCGGATATCCGGTTCTTCTGTCTTGATTCGCTTGACGCTGCTG”, 12 log fluorescence intensity. For “CTGGGACATGACCCAACTCTGCCACGTGGGTCGTTTGTCTTGATTCGCTTGACGCTGCTG” the value was 8.96 log fluorescence intensity; for “CGGAAGTGTCGTAAATGTCGGATATCCGGTTCTTCTGTCTTGATTCGCTTGACGCTGCTG”, 12.7 log fluorescence intensity.

On to “GTGTATAGGATCCCATCCAACACACCTGTTAAAATGGTCTTGATTCGCTTGACGCTGCTG”, for which the binding signal was 8.91 log fluorescence intensity. In the case of “GTGCATAGGATCCCATCCAACACACGTGTTAAAATGGTCTTGATTCGCTTGACGCTGCTG”, the binding signal is 9 log fluorescence intensity. In the case of “CGAAAGTGTCGTAAACGTCGGATATCCGGTTCTTCTGTCTTGATTCGCTTGACGCTGCTG”, the binding signal was 12.5 log fluorescence intensity. Turning to “CTGGGACTTGACCCAAATCTGCCACGTGGGTCGTTTGTCTTGATTCGCTTGACGCTGCTG”, the binding signal is 9 log fluorescence intensity. Consider “TACTGACTTATATATGCTAATGCACATGAATAGACCGTCTTGATTCGCTTGACGCTGCTG”, for which the binding signal is 8.92 log fluorescence intensity. On to “TGTCAGGTAAGGGAATGTAGATCACGTGAATGAAAAGTCTTGATTCGCTTGACGCTGCTG”, for which the binding signal is 8.9 log fluorescence intensity.

For the sequence “CGGAAGTGTCGTTAACGTCGGATATCCGGTTCTTCTGTCTTGATTCGCTTGACGCTGCTG”, the binding signal was 12.6 log fluorescence intensity.

In the case of “CTGGGACTTGATCCAACTCTGCCACGTGGGTCGTTTGTCTTGATTCGCTTGACGCTGCTG”, the binding signal is 8.95 log fluorescence intensity. For “TAAAGGGAACACGGTTGTGGTAGTTCCGGGTATTAAGTCTTGATTCGCTTGACGCTGCTG” the value was 11.2 log fluorescence intensity; for “TCCAGCTACCAGCTCCACCCACTTCAGGCCTTGTAGGTCTTGATTCGCTTGACGCTGCTG”, 8.99 log fluorescence intensity; for “CGGAAGTGTCGTAAACGTCGGATATCCGGTTCTCCTGTCTTGATTCGCTTGACGCTGCTG”, 12.6 log fluorescence intensity.

Turning to “GTGTCTAGGATCCCATCCAACACACGTGTTAAAATGGTCTTGATTCGCTTGACGCTGCTG”, the binding signal is 8.94 log fluorescence intensity.

In the case of “CGGAAGTGTCGTAAACGTTGGATATCCGGTTCTTCTGTCTTGATTCGCTTGACGCTGCTG”, the binding signal was 11.4 log fluorescence intensity. As for “TAAAGGGAAGACGGGTGTGGTAGTTCCGGGTATTAAGTCTTGATTCGCTTGACGCTGCTG”, the figure is 11.2 log fluorescence intensity; as for “GGAAAAAGGCCCTGGGTAACACCGGAAGTGGGCTTAGTCTTGATTCGCTTGACGCTGCTG”, 11.1 log fluorescence intensity. Consider “CGGGGACTTGACCCAACTCTGCCACGTGGGTCGTTTGTCTTGATTCGCTTGACGCTGCTG”, for which the binding signal was 8.96 log fluorescence intensity. For “GCTGCCGCGGTGCATACCCCACCGGATGTGACCCCGGTCTTGATTCGCTTGACGCTGCTG” the value was 10.5 log fluorescence intensity.

Regarding “CGGAAGTGGCGTAAACGTCGGATATCCGGTTCTTCTGTCTTGATTCGCTTGACGCTGCTG”, the binding signal is 12.1 log fluorescence intensity. For “CGGAAGTGTGGTAAACGTCGGATATCCGGTTCTTCTGTCTTGATTCGCTTGACGCTGCTG” the value was 12 log fluorescence intensity; for “CTGAAGTGTCGTAAACGTCGGATATCCGGTTCTTCTGTCTTGATTCGCTTGACGCTGCTG”, 12.3 log fluorescence intensity. Consider “GTGTATAGGATCCCATCCCACACACGTGTTAAAATGGTCTTGATTCGCTTGACGCTGCTG”, for which the binding signal was 9.07 log fluorescence intensity. For “TGTCGGGTAAGGGAATGTAGATCACGTGGATGAAAAGTCTTGATTCGCTTGACGCTGCTG” the value was 8.97 log fluorescence intensity; for “TACTGACTTCTATATGCGAATGCACATGAATAGACCGTCTTGATTCGCTTGACGCTGCTG”, 8.96 log fluorescence intensity. Take “CGGAAGTGTCGTAAACGTCGGATATCCGGTTCTTCTGTCTTGATTCGCTTGACGCTGCTG”: the binding signal was 12.4 log fluorescence intensity. As for “TAAAGGGAAGACGGTTGTGGTAGTTCCGCGTATTAAGTCTTGATTCGCTTGACGCTGCTG”, the figure is 9.44 log fluorescence intensity; as for “CACAATATTTACAGTAATGTAGCACGCGTAACTCCTGTCTTGATTCGCTTGACGCTGCTG”, 8.95 log fluorescence intensity. As for “TGTCGGGTAAGGGAATGTACATCACGTGAATGAAAAGTCTTGATTCGCTTGACGCTGCTG”, the figure is 8.92 log fluorescence intensity; as for “TAAAGGGAAGACGCTTGTGGTAGTTCCGGGTATTAAGTCTTGATTCGCTTGACGCTGCTG”, 11 log fluorescence intensity.
